Bioassay records from PubChem BioAssay.
GCN5L2 inh = qHTS Assay for Inhibitors of GCN5L2; Histone acetyltransferase KAT2A (Homo sapiens), Q92830; GCN5L2 HAT assay, ThioGlo1 CoA-SH fluorescence; Potency, µM (top dose mostly 58.9 µM), for inactives: at the highest dose activity change, negative = inhibition, most hits filed as inhibitors; 0.21% of 390,000 active; AID 504327, 2011; also: potency is read from the fitted curve at half-maximal effect; % is scaled to controls: 0 for no effect and ±100 for the full control effect
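Free CoA generated was detected with ThioGlo1 (50uM) fluorescence at Ex340nm/Em540nm, read immediately and after 20 min at room temperature. Enzyme, 20 nM in HEPES pH 7.5 buffer, saw compounds 15 min before adding 75uM H3(1-25) peptide and 70uM acetyl-CoA.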
TDP1 inh = qHTS Assay for Inhibitors of Tyrosyl-DNA Phosphodiesterase (TDP1). 0.28% of 350,000 active. Potency, µM (series often up to 130 µM), for inactives: at the top dose activity change, negative = inhibition, most hits filed as inhibitors. recombinant TDP1, AlphaScreen DNA substrate cleavage; also: potency is read from the fitted curve at half-maximal effect; % is scaled to controls: 0 for no effect and ±100 for the full control effect; nearly all actives have a fitted effect of over 40% in size
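Recombinant E. coli-expressed Tdp1 (1 nM) preincubated with compound 15 min at RT, then 5'-biotin/3'-phosphotyrosine-FITC DNA substrate (15 nM) added for 5 min. AlphaScreen beads (10 ug/ml) added, 10 min RT; tyrosine-FITC cleavage read as signal loss.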
PLK1 PBD inh = qHTS for Inhibitors of PLK1-PDB (polo-like kinase 1 - polo-box domain): Primary Screen | Serine/threonine-protein kinase PLK1 (Homo sapiens), P53350 | Plk1 PBD binding of FITC phosphopeptide, fluorescence polarization | Potency, µM, for the others: max response, negative = inhibition, most hits filed as inhibitors | 2.8% of 360,000 active | AID 720504, 2013; also: potency is read from the fitted curve at half-maximal effect; series mostly up to about 57 µM; % is scaled to controls: 0 for no effect and ±100 for the full control effect; nearly all actives have a fitted effect of over 65% in size
Target sequence (P53350 whole entry, looked up, the tested form may be a part): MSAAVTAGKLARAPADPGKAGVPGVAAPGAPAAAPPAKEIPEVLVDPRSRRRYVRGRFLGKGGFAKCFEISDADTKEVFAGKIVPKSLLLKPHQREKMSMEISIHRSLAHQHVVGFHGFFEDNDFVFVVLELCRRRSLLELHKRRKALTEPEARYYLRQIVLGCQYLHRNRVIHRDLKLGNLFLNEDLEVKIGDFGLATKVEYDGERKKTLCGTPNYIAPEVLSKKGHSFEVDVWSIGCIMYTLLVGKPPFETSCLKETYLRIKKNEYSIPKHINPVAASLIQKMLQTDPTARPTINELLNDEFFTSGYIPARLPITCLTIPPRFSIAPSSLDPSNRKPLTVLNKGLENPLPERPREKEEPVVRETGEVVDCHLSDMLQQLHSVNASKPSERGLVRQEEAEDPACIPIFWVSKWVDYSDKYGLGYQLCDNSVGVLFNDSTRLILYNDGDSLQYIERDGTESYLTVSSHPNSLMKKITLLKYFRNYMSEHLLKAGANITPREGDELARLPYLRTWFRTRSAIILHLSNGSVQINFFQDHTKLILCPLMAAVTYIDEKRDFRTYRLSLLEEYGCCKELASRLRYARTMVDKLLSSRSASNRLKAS
VDR inhibitor = Inhibitors of the vitamin D receptor (VDR): qHTS. Vitamin D3 receptor (Homo sapiens), P11473. VDR-SRC2-3 peptide fluorescence polarization, 2 h. Potency, µM, for the others: max response, negative = inhibition, actives largely listed as inhibitors. 0.93% of 400,000 active; also: potency is read from the fitted curve at half-maximal effect; % is scaled to controls: 0 for no effect and ±100 for the full control effect
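Measured by FP: displacement of SRC2-3 coactivator peptide from VDR by library compounds, following a two-hour ambient incubation.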
DT40 TDP1 CPT = qHTS for Inhibitors of human tyrosyl-DNA phosphodiesterase 1 (TDP1): qHTS in cells in presence of CPT; chicken DT40 Tdp1-/-;hTDP1 cells + 20 nM CPT, ATP luminescence, 48 h; Potency, µM (series often up to 46.2 µM), inactives show top-dose activity change, negative = growth inhibition, hits mostly inhibitors; 12% of 420,000 active; also: potency is read from the fitted curve at half-maximal effect; % is scaled to controls: 0 for no effect and ±100 for the full control effect; nearly all actives have a fitted effect of over 55% in size
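Chicken DT40 Tdp1-/- cells complemented with human TDP1, 400 cells/well, exposed to compounds plus 20 nM camptothecin for at least 48 h at 37 C; viability read as ATP content by CellTiter-Glo luminescence.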
DT40 TDP1 no CPT = qHTS for Inhibitors of human tyrosyl-DNA phosphodiesterase 1 (TDP1): qHTS in cells in absence of CPT; DT40 Tdp1-/- hTDP1 cells, no CPT, ATP luminescence, 48 h; Potency, µM (titrated, usually from 46.2 µM), inactives show at the highest dose activity change, negative = growth inhibition, usual class: inhibitors; 15% of 420,000 active; AID 686978, 2013; also: potency is read from the fitted curve at half-maximal effect; % is scaled to controls: 0 for no effect and ±100 for the full control effect; nearly all actives have a fitted effect of over 55% in size
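Growth kinetics read by CellTiter-Glo luminescence after ≥48 hr at 37 °C. Cells: DT40 Tdp1-/- stably carrying human TDP1, 400 per well, compound exposure in the absence of CPT (DMSO vehicle).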
USP1 UbRho = Inhibitors of USP1/UAF1: Hit Validation in Primary Assay; Potency, µM (highest dose often 56.8 µM), for the others: at the top dose activity change, negative = inhibition, hits mostly inhibitors; shares compounds with VDR inhibitor; AID 540327, 2011; 50% of 50 active; Ub-Rhodamine cleavage, fluorescence kinetic read
VDR inh confirm = qHTS for Inhibitors of the vitamin D receptor (VDR): Hit Validation in Primary Screen. shares compounds with VDR inhibitor. 89% of 840 active. AID 602199, 2012. Potency, µM, actives largely listed as inhibitors. VDR-coactivator inhibition assay, qHTS confirmation; also: potency is read from the fitted curve at half-maximal effect
VDR FP fluor = qHTS for Inhibitors of the vitamin D receptor (VDR): Hit Validation using a Fluorescein Assay; Potency, µM (doses to about 57.1 µM), for inactives: top-dose activity change, negative = inhibition, actives largely listed as inhibitors; shares compounds with VDR inhibitor; VDR-coactivator binding, fluorescein fluorescence polarization; AID 602200, 2012; 48% of 840 active; also: potency is read from the fitted curve at half-maximal effect
VDR bla = qHTS for Inhibitors of the vitamin D receptor (VDR): Hit Validation using a Beta-Lactamase Assay; AID 602202, 2012; VDR beta-lactamase reporter cells, FRET ratio; cells co-treated with VDR agonist LG190178; Potency, µM (highest dose often 46.1 µM), without a hit: top-dose activity change, negative = inhibition, hits mostly inhibitors; shares compounds with VDR inhibitor; 23% of 840 active; also: potency is read from the fitted curve at half-maximal effect; % is scaled to controls: 0 for no effect and ±100 for the full control effect
VDR viability = qHTS for Inhibitors of the vitamin D receptor (VDR): Hit Validation using a Cytotoxicity Assay; shares compounds with VDR inhibitor; 18% of 840 active; cytotoxicity counter-screen, cell viability, qHTS; Potency, µM (highest dose often 48.3 µM), for the others: at the highest dose activity change, negative = cytotoxicity, usual class: cytotoxic; AID 602204, 2012;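 also: potency is read from the fitted curve at half-maximal effect; plate controls were DMSO for no effect and high-concentration cycloheximide for full effect; nearly all actives have a fitted effect of over 75% in size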
* marks the source's active call; other numbers are inactive results; u = inconclusive; x = not tested or not shown; [ ] = remark or other dose. Hits are enriched below; roughly 18% of the tested compounds scored in any of these assays. Calls follow the shape of the dose curve; as a rule, active = well fitted curve in the direction sought with a large enough effect; inconclusive = small, poorly fitted or top-dose-only effect, or another doubt; inactive = no such curve, though single readings can be large; an effect the other way counts as inactive or inconclusive.

SMILES	GCN5L2 inh	TDP1 inh	PLK1 PBD inh	VDR inhibitor	DT40 TDP1 CPT	DT40 TDP1 no CPT	VDR inh confirm	VDR FP fluor	VDR bla	VDR viability	others
Ic1ccc(N2CCN(Cc3c[nH]c4ncccc34)CC2)cc1	u	-10.7%[56.1 µM]	-13.5%	u	11.2µM*	3.26µM*	x	x	x	x	USP1 UbRho=u
Cc1nc(-c2ccc(C)c(S(=O)(=O)N3CCC(C(=O)NCc4ccc(Cl)cc4)CC3)c2)no1	-2.6%	-2.5%	x	11.8%	u	u	x	x	x	x
COc1ccc(Cc2c(O)nc(SC)n(C(C)=O)c2=O)cc1	-9.7%	1.6%	-13.9%	u	-18.1%	-29.0%	u	5.62µM*	7.0%	5.8%
O=C(c1ccc(Cl)cc1)C(CN1CCCCC1)c1ccccc1 (stereo unspecified)	18.7%	x	u	20µM*	1.64µM*	2.06µM*	u	22.4µM*	13µM*	18.4µM*
CCc1ccc2nc(NC(=O)c3ccc(N4C(=O)CCC4=O)cc3)sc2c1	4.1%	x	2.5%	5.5%	-26.9%	-11.4%	x	x	x	x
Cn1cc(Br)c(NS(=O)(=O)c2ccc(Cl)s2)n1	17.7%	3.7%	-6.5%	0.4%	14.0%	-5.1%	x	x	x	x
CSc1nnc(CCNC(=O)c2ccccc2C(F)(F)F)n1-c1ccc(F)cc1	x	x	x	x	18.3%[9.04 µM]	-7.0%	x	x	x	x
O=C(O)COc1ccccc1C(Nc1cccnc1)c1cc(Cl)c2cccnc2c1O (stereo unspecified)	u	-2.7%	1.19µM*	22.4µM*	6.0%	9.9%	13.4*	u	9.5%	21.2%
CCOC(=O)CCN1C(=O)[C@@H]2[C@H]3C(=CC[C@H]2C1=O)C(=O)[C@H]1O[C@H]1[C@H]3O	x	-3.7%[21 µM]	x	x	x	x	x	x	x	x
CCC1C(=O)NCCN1Cc1ccc2c(c1)CN(Cc1ccc3c(c1)OCCO3)CCO2 (stereo unspecified)	x	x	x	x	u	-28.4%	x	x	x	x
O=C(O)c1ccc(S(=O)(=O)c2ccc([N+](=O)[O-])cc2[N+](=O)[O-])cc1	-0.2%	x	8.44µM*	22.4µM*	20.6µM*	u	10.6*	u	15.5%	-13.8%
CCCCC#CC1C=CC(Oc2cc(OC)c(OC)c(OC)c2)C(COC(=O)OCC)O1 (stereo unspecified)	x	2.6%[21 µM]	x	x	x	x	x	x	x	x
COc1cc(/C=C/C(=O)Nc2nnc(CC(C)(C)C)s2)cc(OC)c1OC	-15.7%	2.7%	8.44µM*	79.4µM*	u	20.6µM*	21.2*	14.1µM*	25.9%	10.9%
CC(C)CCC[C@@H](C)[C@@H]1CC[C@H]2C3=CC=C4CC(O)CC[C@]4(C)[C@H]3CC[C@@]21C (stereo partly specified)	-14.4%	13.4%	x	28.2µM*	x	x	u	-3.3%	u	u
CC(=O)O[C@@H]1C[C@H]2C(C)(C)C(=O)C=C[C@]2(C)[C@H]2CC[C@@]3(C)[C@H](c4ccoc4)OC(=O)[C@H]4O[C@]43[C@@]21C	-6.8%	5.5%	-12.0%	-26.5%	u	u	x	x	x	x
Cc1cccc2c1N(CCCOc1ccccc1)C(=O)C2=O	-8.5%	7.8%	u	50.1µM*	9.2µM*	16.4µM*	18.9*	u	-9.8%	10.3%
CCSC1=NC(C)(C)C=C(/C=C/c2ccc(Cl)cc2Cl)N1	u	6.6%	u	u	u	16.4µM*	14.1*	15.8µM*	23.1µM*	u
CC(C)(Sc1ccc(CCN(CCCCC2CCCCC2)C(=O)NC2CCCCC2)cc1)C(=O)O	12.6µM*	10.2%[56.1 µM]	21.2µM*	39.8µM*	-22.7%	-4.7%	x	x	x	x	USP1 UbRho=33.2µM*
O=C1C2C(c3ccccc3)C=CC(c3ccccc3)C2C(=O)N1c1cccnc1 (stereo unspecified)	3.3%	5.3%	-4.5%	11.3%	8.4%	0.5%	x	x	x	x
COc1cc2ccc(C(=O)O)cc2cc1OC	x	x	-11.0%	x	15.9%	-6.7%	x	x	x	x
O=C(O)COc1cccc(-c2ocnc2-c2nc(-c3ccccc3)c(-c3ccccc3)o2)c1	u	8.6%[56.1 µM]	x	u	-3.4%	2.3%	x	x	x	x	USP1 UbRho=59.1µM*
O=C(CCN1CCN(c2ccc([N+](=O)[O-])cc2)CC1)c1ccc(Cl)cc1	-0.8%	x	u	25.1µM*	3.66µM*	4.61µM*	26.7*	12.6µM*	12.3%	u
Fc1ccc(NC(=S)Nc2ccccc2OC(F)F)cc1Cl	-18.0%	0.6%	-18.1%	-14.2%	u	u	x	x	x	x
CCN(c1ccccc1)S(=O)(=O)c1ccc(NC(=O)c2nc(S(C)(=O)=O)ncc2Cl)cc1	-7.5%	5.4%	16.8µM*	39.8µM*	1.16µM*	1.03µM*	13.4*	u	u	16.4µM*
CC1CC(C)CN(C(=O)c2ccc(NS(=O)(=O)c3ccc4[nH]c(=O)[nH]c4c3)cc2)C1 (stereo unspecified)	-1.7%	-0.3%	-0.7%	-7.6%	6.5%	2.2%	x	x	x	x
Cc1cc(C(=O)NCCN2Cc3ccccc3OC(c3ccccc3F)C2)no1 (stereo unspecified)	x	x	x	x	-4.0%[9.04 µM]	-10.0%	x	x	x	x
CCOC(=O)N1CCN(CCC(=O)c2ccc(Cl)cc2)CC1	-0.5%	2.3%	11.9µM*	35.5µM*	2.31µM*	3.26µM*	11.9*	11.2µM*	u	u
